Compound activity deposited in PubChem BioAssay by Sanford-Burnham Center for Chemical Genomics.
CYP2C19 inhib: human CYP2C19 inhibition; hit rate 21% among 96,000; inhibition, % at 5 µM; CYP2C19 Supersomes, luciferin-H EGE luminescence, 30 min; P33261;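 active = CYP2C19 inhibition above a set limit at 5 µM in the primary screen, cut at about 50% in these data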;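 also: plate controls were negative control wells for no effect and 2.5 mM tranylcypromine positive control for full effect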
CYP2C9 act: CYP2C9 (human) activation; P11712; recombinant CYP2C9, luciferin-H conversion, luminescence; hits give high values; factor 1 = untreated enzyme, 0 = blocked; activation factor at 5 µM; hit rate 1.4% among 96,000;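 active = activation factor of 2 or more for CYP2C9 at a 5 µM dose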;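 also: 0 = sulfaphenazole-blocked wells and 1 = vehicle-only wells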
Pyk2 oligo antag: antagonists of human Pyk2 oligomerization. hit rate 0.83% among 99,000. Q293 cells, Pyk2 FERM NanoBiT luminescence; hits give low values. z-score (the deposit names both 25 µM and 10 µM);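 active = Z-score of -3 or lower, scaled per plate to the spread of control and sample wells; inactive = z-score above -3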;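 also: negative z-score means lost luminescence so less FERM oligomerization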
Target sequence (Q14289 whole entry, looked up): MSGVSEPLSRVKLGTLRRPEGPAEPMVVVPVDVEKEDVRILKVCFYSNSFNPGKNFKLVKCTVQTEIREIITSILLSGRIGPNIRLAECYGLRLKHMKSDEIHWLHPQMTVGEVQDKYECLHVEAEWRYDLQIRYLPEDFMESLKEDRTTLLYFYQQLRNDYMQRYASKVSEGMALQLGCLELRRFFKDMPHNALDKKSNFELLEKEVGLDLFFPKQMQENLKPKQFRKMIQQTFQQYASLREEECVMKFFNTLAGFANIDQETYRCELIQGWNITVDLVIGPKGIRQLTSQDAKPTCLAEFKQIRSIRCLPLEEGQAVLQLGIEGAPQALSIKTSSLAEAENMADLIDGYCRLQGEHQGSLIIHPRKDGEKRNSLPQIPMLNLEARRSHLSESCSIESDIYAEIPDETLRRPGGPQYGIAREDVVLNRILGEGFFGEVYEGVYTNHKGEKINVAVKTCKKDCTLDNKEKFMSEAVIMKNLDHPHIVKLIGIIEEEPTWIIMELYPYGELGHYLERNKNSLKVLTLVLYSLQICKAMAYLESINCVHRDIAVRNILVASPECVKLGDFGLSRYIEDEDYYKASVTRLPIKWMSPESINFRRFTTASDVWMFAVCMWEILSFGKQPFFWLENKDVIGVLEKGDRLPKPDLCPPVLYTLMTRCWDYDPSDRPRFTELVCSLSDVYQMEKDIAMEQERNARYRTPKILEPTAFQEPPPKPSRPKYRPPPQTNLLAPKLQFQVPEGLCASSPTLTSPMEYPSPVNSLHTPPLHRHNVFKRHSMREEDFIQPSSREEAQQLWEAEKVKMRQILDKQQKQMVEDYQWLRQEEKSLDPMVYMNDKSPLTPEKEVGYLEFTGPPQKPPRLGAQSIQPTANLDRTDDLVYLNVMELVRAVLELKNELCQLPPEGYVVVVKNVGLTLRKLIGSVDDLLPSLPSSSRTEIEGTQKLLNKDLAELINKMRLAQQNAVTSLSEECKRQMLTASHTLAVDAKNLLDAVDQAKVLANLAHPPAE
CYP2C9 inhib: human CYP2C9 inhibition; P11712; CYP2C9 Supersomes, luciferin-H conversion, luminescence; inhibition, % at 5 µM; hit rate 20% among 96,000; AID 777;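 active = blocking of liver enzyme CYP2C9 beyond about 50% at 5 µM, limit read from the data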
CYP2C19 act: cytochrome P450 2C19 (human) activation | 96,000 tested, under 10 active | activation factor at 5 µM | recombinant CYP2C19, luciferin-H EGE luminescence; hits give high values; 0 = fully inhibited enzyme, 1 = untreated enzyme | P33261;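 active = activation factor of at least 2 at 5 µM in the primary screen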;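 also: 0 = wells with 2.5 mM tranylcypromine and 1 = vehicle-only wells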
An asterisk follows results filed as active; . = not tested or not shown. Sampled rows, rich in hits. Any-hit rate of the full collection: about 28%.

SMILES	CYP2C19 inhib	CYP2C9 act	Pyk2 oligo antag	CYP2C9 inhib	CYP2C19 act
COc1cccc(Oc2nnnn2-c2ccccc2)c1	60*	0.8	0.2	25	0.4
O=C(O)CCCC(=O)Nc1ccc(C(=O)NCc2cccnc2)cc1	2	1.1	2.4	-7	1
Cc1cccc(C)c1NC(=O)Cn1c(=O)n(CCCC(=O)NCc2ccco2)c(=O)c2sccc21	14	0.2	0	78*	0.9
Cc1cc(C)c2cc(CN(CC3CCCO3)S(=O)(=O)c3ccc4c(c3)OCCO4)c(=O)[nH]c2c1 (stereo not drawn)	36	0.3	-2.5	73*	0.6
CCSc1nccc(-c2nn(-c3ccc(C)cc3)ccc2=O)n1	46	0.4	-0.06	63*	0.5
CCn1c(SCC(=O)N2CCc3ccccc32)nnc1-c1ccco1	51*	0.7	-0.37	33	0.5
CCCCNC(=O)C1CCCN1C(=O)Nc1ccccc1 (stereo not drawn)	.	.	1.6	.	.
COc1ccc(S(=O)(=O)N2CCC(N3CCN(c4ccccc4)CC3)CC2)cc1	15	1	.	4	0.8
O=C(Cn1ccc2ccccc2c1=O)NCCC(=O)N1CCN(c2cccc(Cl)c2)CC1	8	1	0.62	-2	0.9
COc1cccc(OC)c1C(=O)Nc1ccc(N2CCN(S(C)(=O)=O)CC2)cc1	23	1.1	0.92	-9	0.8
COc1ccccc1NC(=O)c1sc2ncn(Cc3ccc(C)cc3)c(=O)c2c1C	84*	1.4	1.6	-42	0.2
O=C(NCc1ccco1)c1cc2sccc2n1Cc1ccccc1	.	.	-1.7	.	.
CCOC(=O)C1=C(C)NC(C)=C(C(=O)OCC)C1C(=O)OCC(=O)N1CCCCC1CC (stereo not drawn)	62*	0.3	-0.22	67*	0.4
CCN(CC)S(=O)(=O)c1ccc(C(=O)OCn2nnc3ccccc3c2=O)cc1	20	0.2	2.4	78*	0.8
Cn1ccnc1SCC(=O)Nc1cccc(O)c1	6	0.9	0.84	9	0.9
O=C(NCCOC(=O)c1cccs1)c1cccnc1	61*	0.7	-0.04	33	0.4
Cc1ccc(S(=O)(=O)NCC2CCC(C(=O)NCc3ccco3)CC2)cc1 (stereo not drawn)	54*	0.5	1.1	46	0.5
O=C(NCC1COc2ccccc2O1)Nc1ccccc1F (stereo not drawn)	96*	0.2	-0.76	85*	0
CCOc1ccccc1N1CC(O)=C(c2nc3ccccc3s2)C1=N	59*	0.4	-2.5	58*	0.4
Cc1ccn2c(Nc3ccc4c(c3)OCO4)c(-c3ccccn3)nc2c1	.	.	0.26	.	.
CCCCNC(=O)/C=C/c1ccc(OC)c(Br)c1	41	1.6	-0.65	-56	0.6
CCOC(=O)c1sc2ncn(C(CC)C(=O)OCC)c(=O)c2c1C (stereo not drawn)	60*	0.2	0.01	83*	0.4
O=C(CC1CCCCC1)N1CCCC(c2nc(-c3ccc(S(=O)(=O)N4CCCC4)cc3)no2)C1 (stereo not drawn)	30	0.4	-0.81	60*	0.7
COc1ccc(N(C(=O)c2ccccc2OC(C)=O)C(C)C2CC2)cc1 (stereo not drawn)	44	0.7	-1	32	0.6
Cc1ccccc1C1CC(c2ccccc2OC(F)F)Nc2ncnn21 (stereo not drawn)	75*	0.4	-0.24	60*	0.2
SMILES	CYP2C19 inhib	CYP2C9 act	Pyk2 oligo antag	CYP2C9 inhib	CYP2C19 act
Cc1cc(N2CCC(C)CC2)n2ncc(-c3ccccc3)c2n1	37	0.3	-0.21	70*	0.6
O=C(COc1ccccc1)N1CCN(c2ccc([N+](=O)[O-])c(N3CCCCC3)c2)CC1	64*	0.2	-1.1	79*	0.4
CCOc1cc2c(C#N)c(N3CCNCC3)nc(N)c2c(N)n1	23	0.5	0.78	49	0.8
CCOc1ccc(-c2ncncc2-c2ccc(OC)cc2)c(O)c1	33	0.5	-1.1	54*	0.7
COc1ccccc1-c1nnc(SCC(=O)Nc2c(Cl)cccc2Cl)o1	85*	0.3	-0.03	74*	0.2
Cn1cccc1Cc1nnc(SCC(=O)NCc2ccco2)n1-c1ccc(F)cc1	75*	0.9	-0.36	8	0.2
COc1ccc(C(=O)/C=C/c2ccccc2C(F)(F)F)cc1	15	1.9	-2	-90	0.9
COc1ccccc1-c1nnc(NC(=O)c2ccccc2F)o1	-4	0.4	.	64*	1
Cc1cc(C)c(C(=O)COC(=O)[C@H](C)Nc2ccc(C(F)(F)F)cc2[N+](=O)[O-])c(C)c1	79*	0.1	1.8	90*	0.2
COc1ccc(NC(=O)CN2CCCN(S(=O)(=O)c3ccc(F)cc3)CC2)cc1	89*	0.5	-0.01	53*	0.1
C=CCn1c(O)c(N=NC(=O)c2ccc3c(c2)OCO3)c2ccccc21	2	1	-0.74	-4	1
CCOc1ccc(-c2nnn(CC(=O)Nc3cc(OC)ccc3OC)n2)cc1OCC	38	0.8	-0.62	16	0.6
N#C/C(=C\c1c(N2CCC(C(N)=O)CC2)nc2ccccn2c1=O)S(=O)(=O)c1ccccc1	26	0.2	-1.2	79*	0.7
CC(C)(C)C1CCc2onc(C(=O)Nc3ccc(F)cc3F)c2C1 (stereo not drawn)	63*	0.8	-0.35	24	0.4
CCCn1nnnc1NCc1cccn1C	8	1.1	-0.15	-7	0.9
Cc1sc2ncnc(N(C)Cc3ccco3)c2c1C	96*	0.2	-0.18	78*	0
CC(=O)Nc1ccc(C(=O)OCC(=O)N(Cc2ccccc2)C(C)(C)C)cc1	79*	0.3	-1	71*	0.2
CCOC(=O)Cc1csc(SCC(=O)N2CCN(c3ccc(OC)cc3)CC2)n1	16	0.5	1.1	45	0.8
COC(=O)c1ccccc1NC(=O)Oc1ccc(C(C)C)cc1	10	1.5	-1.3	-45	0.9
Cc1cc(N)n2nc(C)c(-c3ccccc3)c2n1	-14	1	-0.23	-2	1.1
CS(=O)(=O)N1CCc2cc(C(=O)OCC(=O)c3ccccc3)ccc21	-11	1.1	-0.31	-10	1.1
Cc1nn(Cc2ccc(Cl)cc2)c(C)c1NC(=O)c1noc2c1CCc1ccccc1-2	-1	1.1	.	-8	1
Cc1csc(NC(=O)CN2C(=O)C3CC=CCC3C2=O)n1 (stereo not drawn)	-9	0.9	-0.82	14	1.1
Cc1ccccc1Cn1nc(C)c(NC(=O)c2noc3c2CCCC3)c1C	23	0.4	-0.22	58*	0.8
CC(=NCCN1CCNCC1)C1=C(O)CC(C)(C)CC1=O	2	0.9	0.87	13	1
N#CC(c1ccc(Cl)cc1)(c1ncc(C(F)(F)F)cc1Cl)N1CCOCC1 (stereo not drawn)	12	0.8	-0.55	15	0.9
CCOC(=O)c1cc2occc2n1CC(=O)N1CCOCC1	9	1.1	0.15	-11	0.9
CS(=O)(=O)N(Cc1ccc(C(=O)Nc2ccccc2Sc2ccccc2)cc1)c1ccccc1	4	0.6	-0.48	39	1
CCOc1ccc2[nH]cc(C(=O)N3CCN(CC)CC3)c(=O)c2c1	-7	1	0.97	-1	1.1
